# Assay results from article PMC12136788.
# Residue numbers refer to the chain shown, from its start. In all, about 24,000 sequences were measured (“enrichment r”: median about 0.99, highest 2% from about 3.7 on). The entries come from a sample that favours the highest values as a whole.
# T1: UNK ZnF1-3 (human, UniProt Q9C0B0 31-174)
# T1 sequence: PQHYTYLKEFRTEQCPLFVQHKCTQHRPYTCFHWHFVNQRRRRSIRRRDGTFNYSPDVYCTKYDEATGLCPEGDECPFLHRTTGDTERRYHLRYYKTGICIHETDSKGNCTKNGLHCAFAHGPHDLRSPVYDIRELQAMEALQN
# B1: chr1:88750987:88750988:+_ENSMUSG00000053333_ENSMUST00000065694|mus_mus|FALSE|FALSE (ssRNA)
# RNA: GGGAGUUCUACAGUCCGACGAUCUGAUAAGCCUCUUGUGUCCUGUGGUAUGGGGGUGUUCUCAUCUUUCAUAACUGGAGUACUAGAAUCUUCUUUUCCUCUGUCAGGAGUAGAGAUUGACAAUUUCUUAACACCAUCAACCAGCAACAGAGGAUUGAGCAUCA
# B2: chr18:33744517:33744518:+_ENSG00000134759_ENST00000351393|hu_hu|motif|central (ssRNA)
# RNA: GGGAGUUCUACAGUCCGACGAUCUAAGAACUUCUCAUUAGGUGAGAAGGCCAUCUGCGUGACUGUCAAACUGUGGAAAACGGAAUUCUGCACCUGUUUCCAAGAUGUAGUGUUCCAAAGAAUGAUAGCUGCAUGCUCUUUCUUCAACAGAGGAUUGAGCAUCA
# B3: chr4:115894766:115894767:+_ENSMUSG00000028698_ENSMUST00000030464|mus_hu|mus_mus_mus_hu_True|38_38 (ssRNA)
# RNA: GGGAGUUCUACAGUCCGACGAUCUUCCACACGGAAAUGUACUUCGGGUUUUCCAACGGCCAGUACCAGUCCGGCCAAACUACCCGAACAGGGUCCUGUCCUCCUCUCCUACAGAACACAACAAAAUGCCCCCGAACUUUCAAGCAACAGAGGAUUGAGCAUCA
# B4: chr14:31813938:31813939:-_ENSMUSG00000021917_ENSMUST00000162092|perfect_dup|motif|central (ssRNA)
# RNA: GGGAGUUCUACAGUCCGACGAUCAACUAUGUAGACAGUCCACCCAAACUGUUCAGCCACGUACCCGUAGAUAAACCCAACGGUUGCAGAAAAAAGAAUGAUCCCCUGAAACAUCUGUUCAGCUAGUUUCUGCCCCUUGUAAUCCAACAGAGGAUUGAGCAUCA
# B5: chr2:209110096:209110097:-_ENSG00000138413_ENST00000345146|hu_hu|FALSE|FALSE (ssRNA)
# RNA: GGGAGUUCUACAGUCCGACGAUCUUCUUCAAAGUUAUGUACCAGGUAUGUCACCUUUUGGGUUCCGUCACUUGGUGUGUAGGUUAUCUCUACUUUUCCAGGCCCAGGAACAACAAAAUCAGUUGCUCUGUAUUGAUCCCCAUACAACAGAGGAUUGAGCAUCA
# B6: chr2:25965407:25965408:-_ENSG00000143970_ENST00000336112|hu_mus|FALSE|FALSE (ssRNA)
# RNA: GGGAGUUCUACAGUCCGACGAUCAUGUGCUGCCGGAAUAAAAUCUCUAGGCAGGCUCUUUUCAUCAGAUGCUUGGCCUCUAGAGAAUAUGUAAUUCUCCUGGCCUAAAGUGGUUUGCUCACUCACUGGUGCCUCAGUCUUACCCAACAGAGGAUUGAGCAUCA
# B7: chr2:153237265:153237266:-_ENSMUSG00000061411_ENSMUST00000109784|mus_mus|mus_mus_mus_hu_False|8_18 (ssRNA)
# RNA: GGGAGUUCUACAGUCCGACGAUCAAAAAAAAAAAAAAAAAAGUGUCCUUGUGCCCAAAGUCUCAGGUGCUUGGAGUGUGGCUAGAAACAGCUCUUUUGGAUCCCACCUCUUUCAAAAAACAGUGUACCAACUGGUGGAGGCAGCAACAGAGGAUUGAGCAUCA
# B8: chr2:153237265:153237266:-_ENSMUSG00000061411_ENSMUST00000109784|mus_mus|mus_mus_mus_hu_False|1_58 (ssRNA)
# RNA: GGGAGUUCUACAGUCCGACGAUCAAAAAAAAAAAAAAAAAAGUGUCCUUGUGCCCAAAGUCUCAGGUGCUUGGAGUGCAGCUAGAAACAGCUCUUUUGGAUCCCACCUCUUUCAAAAACAAAAUGUACCAACUGGUAGGCAGGCAACAGAGGAUUGAGCAUCA
# B9: chr10:70731730:70731731:+_ENSG00000165732_ENST00000354185|hu_hu|motif|central (ssRNA)
# RNA: GGGAGUUCUACAGUCCGACGAUCAACCUCAGGGAUGUCUAACCCACGUGCAGCAACAUUGGUUGCCACCAAAACUCCAAAACGGCCAUUUCUAAAACCUUUCAGGGUGAUUUCCCUUUGCUUCUGUGGAAUGUCUCCAUGCAACAACAGAGGAUUGAGCAUCA
# B10: chr2:153237265:153237266:-_ENSMUSG00000061411_ENSMUST00000109784|mus_mus|mus_mus_mus_hu_False|1_78 (ssRNA)
# RNA: B8 RNA with G66A, C78U, A79G
# B11: chr7:72892646:72892647:-_ENSG00000009954_ENST00000339594|hu_hu|FALSE|FALSE (ssRNA)
# RNA: GGGAGUUCUACAGUCCGACGAUCCUUGUCACUGUGCUUCCCUGGUUUCUUGGCAGGUGGGCCUUUUUUAGGAAUGUGAAAGUUAGUGUGCAGCUUAUUGGGCGACAUCAUCUUCAUCAUUUCUUCUAGAUGUUCUUCAGGAGACAACAGAGGAUUGAGCAUCA
# B12: chr3:138121269:138121270:+_ENSG00000158186_ENST00000289104|hu_hu|FALSE|FALSE (ssRNA)
# RNA: GGGAGUUCUACAGUCCGACGAUCCAGGUGGCUUCCUUGUCUCUUUGAGAGGUGGGAAAGCCCGUGCCCUCUGGGCAAAGCCAGACCCUGUCUGCUCCCUGCCCACCUGCCCUUCUCCCUUCCUGUACCAAGUCCUUGGGCCAACAACAGAGGAUUGAGCAUCA
# B13: chr2:153237265:153237266:-_ENSMUSG00000061411_ENSMUST00000109784|mus_hu|motif|central (ssRNA)
# RNA: B8 RNA with C78U, A79G, U82G, A83G, A137G, G138A, C140G, A141C, G142A
# B14: chr11:6247107:6247108:+_ENSMUSG00000020456_ENSMUST00000003461|mus_mus|FALSE|FALSE (ssRNA)
# RNA: GGGAGUUCUACAGUCCGACGAUCAAACAUAGGUUCGUCCAUCUCAUUGUGGCCAUUUCGUCGAUAACACACCAGAUCAACUACAACAUCCUUGUGGAAGGUGUUUCUCCACUCAGCUGCCACCUUGCAUACAUACAUGACAGCCAACAGAGGAUUGAGCAUCA
# B15: chr15:76911001:76911002:-_ENSMUSG00000033565_ENSMUST00000166610|mus_hu|motif|central (ssRNA)
# RNA: GGGAGUUCUACAGUCCGACGAUCAAGAGCAUGACAAAAUAAAAACACACAAAUUUACGUCUGAUGUUCACCUUGCCCACGGUUUUUUUUUCCUAUCUUAAAACAGUGCAAACAGGUAACUUAUGCUUUUAAAACACCACGACCCAACAGAGGAUUGAGCAUCA
# B16: chr17:17165348:17165349:-_ENSG00000141030_ENST00000268717|hu_mus|motif|central (ssRNA)
# RNA: GGGAGUUCUACAGUCCGACGAUCUAUUUGAGAGGUGUAUUUAGGCAGCUGUUGUACUUUGCCAAGUAAUAUCAAAGACACGGGAAUAUACUUUUUAUAUGAUUCCAACAUGAUAUGGCUGACGGCCAUGGCAGGAGUAGUUAUCAACAGAGGAUUGAGCAUCA
# B17: chr8:74858975:74858976:-_ENSG00000154582_ENST00000284811|hu_mus|hu_hu_hu_mus_True|8_48 (ssRNA)
# RNA: GGGAGUUCUACAGUCCGACGAUCGACCUUGUAGGUAAAAUACAUGCACACUUUUGAUAGCACAUGUGAGGGGAUCUCUCUAAAAUUGACCUCAUUGGUUUCAUUCUCAGCAAACUGACCUGGACCACUCAACAUGGCCUUUAUCAACAGAGGAUUGAGCAUCA
# B18: chr2:48026839:48026840:+_ENSG00000116062_ENST00000540021|hu_hu|hu_hu_hu_mus_False|48_88 (ssRNA)
# RNA: GGGAGUUCUACAGUCCGACGAUCAUAGUGAGCCACUAGCGUCCUAAAUCUCGAACAGUGGCGGUCAUCCGAAAACUGGCCGAUGAAAAACUUUCCCAGUGAAGUGUCCACAAAGCAAACACCAUACACACGAGUGUGACCAGACAACAGAGGAUUGAGCAUCA
# B19: chr11:86535762:86535763:-_ENSMUSG00000047126_ENSMUST00000103186|mus_hu|FALSE|FALSE (ssRNA)
# RNA: GGGAGUUCUACAGUCCGACGAUCUGCAAAGCACUGAAUGACUUUAUUUGGGACGUUAGCCCUUAGGUACACACUAAGUGCCAAUGUAGGGUCCACAGAUUUCACAAGAUCACCCAGUUCUUCAGAACAUUCCAGCUUAUCUUCCAACAGAGGAUUGAGCAUCA
# B20: chr7:118226368:118226369:-_ENSMUSG00000005610_ENSMUST00000162415|mus_hu|FALSE|FALSE (ssRNA)
# RNA: GGGAGUUCUACAGUCCGACGAUCCAGCAGCUGCCACCGCAGCUGCCUCCUCAGGAUCCGGUCGUCGGGGAUAGGGAAGGGAGGGGAAAGGGGAACGGAAAACAAAAAAAAGGGGGAGGGAAGGGGGAGGAAGGAGUCGGGGACCAACAGAGGAUUGAGCAUCA
# B21: chr19:8913615:8913616:-_ENSMUSG00000071658_ENSMUST00000096259|mus_hu|mus_mus_mus_hu_False|18_18 (ssRNA)
# RNA: GGGAGUUCUACAGUCCGACGAUCAGGGUACCAAAACCUUCUGCCUGAAAUGGGUGCCCCACCCAGUAGGGAGUUGCAGCUGAAAGUAUCUGAUGCAGAAGCAGUGACUAUACGAAAGGUCACUAGAGGGGAGGGCCAGGCCAGCAACAGAGGAUUGAGCAUCA
# B22: chr17:65740002:65740003:+_ENSG00000130935_ENST00000581375|hu_hu|hu_hu_hu_mus_False|98_108 (ssRNA)
# RNA: GGGAGUUCUACAGUCCGACGAUCAACCCGUUCUUGCCUGGAUGAAGAACAGGAAGAUUCAUAUUAAAAAAAAUAUAUAUCCAUCAAGUUAGGUGUGGUGGCCACACCUUUACUCCCAGCACUUUGGGAGGUGGAUCUCUGAGUCAACAGAGGAUUGAGCAUCA
# Target: T1, UNK ZnF1-3
# Assay: nsRBNS (natural sequence RNA bind-n-seq); RBNS binding buffer (assumed for nsRBNS): 25 mM Tris pH 7.5, 150 mM KCl, 3 mM MgCl2, 0.01% Triton X-100, 500 ug/ml BSA, 20 U/ml SUPERase-In, 4 C; UNK is unkempt and MSI1 is Musashi-1; names of the RNAs are library labels; protein concentration not given here; high values mean tight binding
row,Binder,binding signal [enrichment R]
1,B1,0.857
2,B2,0.574
3,B3,0.864
4,B4,1.33
5,B5,0.472
6,B6,0.767
7,B7,5.27
8,B8,7.14
9,B9,0.937
10,B10,8.18
11,B11,0.485
12,B12,0.645
13,B13,5.88
14,B14,0.764
15,B15,1.59
16,B16,1.03
17,B17,0.645
18,B18,1.19
19,B19,0.581
20,B20,1.19
21,B21,1.83
22,B22,0.827
